A number with no mark means an inactive call. Activity calls are given as the source filed them.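 The calls were made as follows: active = two or more serine hydrolases at least half inhibited, plus every target band half blocked in a general-probe test; inactive = under two enzymes half blocked, or any target band not.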

The nature of the assay: general off-target profile by competitive ABPP – fluorescence, gel-based ABPP, powder samples, selectivity assay for PAFAH2 inhibitor project, late-stage follow-up (AID 504527). The settings on record: BW5147 murine T-cell proteome, FP-Rh fluorescence, competitor test compound, probe FP-Rh, at 20 µM, active compounds read high.
With `C#CCOCCOCCOCCN(Cc1ccccc1)C(=O)Oc1ccc([N+](=O)[O-])cc1`, the number of serine hydrolases inhibited >=50% is 1. Regarding `C#CCOCCOCCOCCN(Cc1ccccc1)C(=O)n1nccn1`, the number of serine hydrolases inhibited >=50% is 5 (active). Under `C#CCOCCOCCOCCN(Cc1ccccc1)C(=O)n1ncc(-c2ccccc2)n1` stands 8 (active). On to `C#CCOCCOCCOCCN(Cc1ccccc1)C(=O)n1nc2cccnc2n1`, for which the number of serine hydrolases inhibited >=50% is 7 (active). With `C#CCOCCOCCOCCN(Cc1ccccc1)C(=O)n1ccnc1`, the number of serine hydrolases inhibited >=50% was 0.
